GluA2 TARP mod = modulates AMPAR-stargazin complexes | calls only at 30 µM | HEK293 GluA2+stargazin, membrane potential dye (FDSS), glutamate EC50; hits were called plate by plate, in both directions | AID 1259245 | actives 3.5% (n = 40,000) | O88602+P19491;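 active = any of four per-well response measures lying three or more SD from its plate-wide compound average, in either direction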
Target sequence (O88602 whole entry, looked up): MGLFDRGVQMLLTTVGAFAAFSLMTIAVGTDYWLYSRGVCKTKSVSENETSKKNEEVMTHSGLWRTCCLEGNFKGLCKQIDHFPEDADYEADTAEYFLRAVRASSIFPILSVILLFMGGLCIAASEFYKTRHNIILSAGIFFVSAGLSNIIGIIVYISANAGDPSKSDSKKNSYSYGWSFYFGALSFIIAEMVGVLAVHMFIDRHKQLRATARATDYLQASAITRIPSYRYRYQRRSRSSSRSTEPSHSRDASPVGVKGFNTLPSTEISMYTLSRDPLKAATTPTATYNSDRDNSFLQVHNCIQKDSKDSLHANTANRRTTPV
Target sequence (P19491 whole entry, looked up): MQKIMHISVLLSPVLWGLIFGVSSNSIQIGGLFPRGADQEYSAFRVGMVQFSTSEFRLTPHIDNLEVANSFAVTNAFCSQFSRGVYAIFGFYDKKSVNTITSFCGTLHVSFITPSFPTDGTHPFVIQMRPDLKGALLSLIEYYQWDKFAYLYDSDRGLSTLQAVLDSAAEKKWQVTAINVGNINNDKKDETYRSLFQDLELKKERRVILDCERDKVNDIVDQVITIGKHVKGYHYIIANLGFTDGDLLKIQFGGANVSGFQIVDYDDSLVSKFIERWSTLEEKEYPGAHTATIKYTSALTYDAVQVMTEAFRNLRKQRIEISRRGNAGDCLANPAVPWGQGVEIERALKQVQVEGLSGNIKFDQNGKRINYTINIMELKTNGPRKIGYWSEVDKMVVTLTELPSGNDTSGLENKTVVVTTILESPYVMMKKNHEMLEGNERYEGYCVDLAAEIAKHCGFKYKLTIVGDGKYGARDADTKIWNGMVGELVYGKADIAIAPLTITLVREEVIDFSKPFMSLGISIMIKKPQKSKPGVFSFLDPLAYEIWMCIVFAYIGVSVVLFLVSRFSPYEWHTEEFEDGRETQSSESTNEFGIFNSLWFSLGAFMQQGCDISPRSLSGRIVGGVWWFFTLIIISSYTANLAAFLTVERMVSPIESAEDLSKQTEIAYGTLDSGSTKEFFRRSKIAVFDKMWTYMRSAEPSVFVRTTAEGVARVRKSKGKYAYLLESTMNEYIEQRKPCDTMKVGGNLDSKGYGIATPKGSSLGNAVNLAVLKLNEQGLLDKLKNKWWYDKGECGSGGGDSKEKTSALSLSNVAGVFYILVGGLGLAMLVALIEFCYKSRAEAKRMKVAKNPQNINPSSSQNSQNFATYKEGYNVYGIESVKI
GIRK2 activator = GIRK2 channel activators by thallium flux | HEK293 GIRK2/NPY4 cells, thallium flux fluorescence | activation (% efficacy), % for hits at 37.5 µM | 34,000 tested, under 10 active;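 active = primary screen hit, no activity in plain HEK293 cells, and in GIRK2-only cells above 5% efficacy rising with concentration; inactive = the rest, including fluorescent compounds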;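 note: efficacy is normalized control-subtracted fluorescence 15 s after thallium addition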
The depositor's hits bear a star; ! = a repeat was not active. The full list was thinned out, with hits kept by preference.

`Cc1ccc(S(=O)(=O)NCC2CCN(C)CC2)c(C)c1` gave GluA2 TARP mod inactive and GIRK2 activator inactive.
CC(=O)Nc1cccc(NC(=O)c2cc3c(=O)n(C)c(=O)n(C)c3s2)c1 was read as GluA2 TARP mod active and GIRK2 activator inactive.
O=C(NCc1cccs1)NCC(O)(c1cccs1)C1CC1 (configuration not stated) was read as GluA2 TARP mod inactive and GIRK2 activator inactive.
CCOC(=O)CCn1c(=O)c2c(nc3n(-c4cc(C)ccc4OC)c(C)cn23)n(C)c1=O was read as GluA2 TARP mod inactive.
`CCCOC(=O)c1cc2cc(Br)cc(OC)c2oc1=O` gave GluA2 TARP mod active and GIRK2 activator inactive.
For CCc1ccc(S(=O)(=O)Nc2ccc3c(c2)N(C(=O)C2CC2)CC3)s1 the results were GluA2 TARP mod active and GIRK2 activator inactive.
`CCCCS(=O)(=O)N1CCN(c2ccc(Nc3cccc(C)n3)nn2)CC1` gave GluA2 TARP mod active and GIRK2 activator inactive.
Screening O=[N+]([O-])c1cc(/C=C/c2ccc3cccc(O)c3n2)ccc1O returned GluA2 TARP mod active.
O=c1ccc(-c2ccncc2)nn1CCNS(=O)(=O)c1cccs1 was read as GIRK2 activator inactive.
O=[N+]([O-])c1ccc(C2=NCCN2)cc1 was read as GluA2 TARP mod active.
Screening CCc1nnc(-c2ccc(NC(=O)COC)cc2)o1 returned GluA2 TARP mod inactive and GIRK2 activator inactive.
For CCOc1ccccc1NC(=O)C(=O)NCC1CCN(c2ncccn2)CC1 the results were GluA2 TARP mod inactive and GIRK2 activator inactive.
Cc1ccc(S(=O)(=O)Nc2nc(CCC(=O)Nc3cccc(F)c3)cs2)cc1 was read as GluA2 TARP mod inactive and GIRK2 activator inactive.
Screening Cc1cc(NC(=O)Cc2cccc3ccccc23)on1 returned GIRK2 activator inactive.
Screening O=C(c1ccc(F)cc1F)N1CCN(c2ccc3nnc(-c4ccco4)n3n2)CC1 returned GluA2 TARP mod inactive and GIRK2 activator inactive.
Screening CCOc1ccc(NC2=C/C(=N/S(=O)(=O)c3ccc(OC)cc3)c3ccccc3C2=O)cc1 returned GluA2 TARP mod inactive.
For COc1ccc(C(=O)N2C(=S)C(c3ccccc3)=NC23CCCC3)cc1 the results were GluA2 TARP mod inactive and GIRK2 activator inactive.
Cc1cc(C)c(NC(=O)C2(c3cccs3)CCOCC2)c(C)c1 was read as GluA2 TARP mod inactive and GIRK2 activator inactive.
Screening CC(C)(C)NC(=O)c1cc(N2C(=O)CCS2(=O)=O)ccc1Cl returned GluA2 TARP mod inactive and GIRK2 activator inactive.
Screening COc1ccc(NC(=O)CSc2ncc(-c3cccc(Cl)c3)o2)cc1OC returned GIRK2 activator inactive.
Screening Cc1cc(C)c2c(n1)nn1c(NCCCN(C)C)cc(C)nc21 returned GluA2 TARP mod active and GIRK2 activator inactive.
Screening COCC(C)(O)CNC(=O)c1cc(OC)cc(OC)c1 (configuration not stated) returned GluA2 TARP mod inactive and GIRK2 activator inactive.
Screening COCCNC(=O)C(=O)Nc1ccc2c(c1)OCO2 returned GluA2 TARP mod inactive and GIRK2 activator inactive.
`COc1cc([N+](=O)[O-])ccc1NC(=O)c1ccc(=O)n(Cc2ccc(F)cc2)c1` gave GluA2 TARP mod active and GIRK2 activator inactive.
Screening COc1ccc(Cl)cc1CN1CCN(c2ncnc3c2cnn3Cc2ccc(C)cc2)CC1 returned GluA2 TARP mod inactive.
For CCCc1nnc2c(=O)n(-c3cc(C)cc(C)c3)ccn12 the results were GluA2 TARP mod active and GIRK2 activator inactive.
`CCN1CC(c2nc3ccccc3n2Cc2ccc(Cl)cc2Cl)CC1=O` (configuration not stated) gave GluA2 TARP mod active.
Screening CSc1ccccc1CN1CCC(CNC(=O)/C=C/c2ccccc2)CC1 returned GluA2 TARP mod active and GIRK2 activator inactive.
Screening Cc1cccc(-n2nc3c(c2-n2cccc2)CN(C(=O)c2cc(C)oc2C)C3)c1 returned GluA2 TARP mod active and GIRK2 activator inactive.
`CCCSc1nccc(=O)[nH]1` gave GluA2 TARP mod inactive.
O=C(CSc1nc(=O)n(CC2CCCO2)c2c1CCCC2)Nc1ccc(F)cc1F (configuration not stated) was read as GluA2 TARP mod active and GIRK2 activator inactive.
`CCCNC(=O)CSc1cc(N2CCOCC2)ncn1` gave GluA2 TARP mod inactive and GIRK2 activator inactive.
For CCOc1ccc(NC(=O)C23CC4CCC(CC(C4)C2)C3)cc1 the results were GluA2 TARP mod active.
COc1cccc(N2CCN(C(=O)CCCCn3c(=O)[nH]c4ccccc4c3=O)CC2)c1 was read as GluA2 TARP mod inactive and GIRK2 activator inactive.
For Cn1nccc1C(=O)N(CC1CCCO1)c1nc2c(Cl)cccc2s1 (configuration not stated) the results were GIRK2 activator inactive.
`COc1ccc(C(C)(C)C)cc1S(=O)(=O)Nc1cccc(C(=O)O)c1` gave GIRK2 activator inactive.
CN(C1CCCC1)S(=O)(=O)c1ccc(C(=O)Nc2sc3c(c2C(N)=O)CCCC3)cc1 was read as GluA2 TARP mod inactive.
`Cc1ccc(-n2ccnc(SCc3ccc([N+](=O)[O-])cc3)c2=O)cc1` gave GluA2 TARP mod inactive.
Screening COc1cccc2sc(N(CCCN(C)C)C(=O)c3cc(C)nn3C)nc12 returned GluA2 TARP mod inactive and GIRK2 activator inactive.
`COc1cccc(NC(=O)Cn2cc(-c3ccc(C)cc3)c(N3CCOCC3)n2)c1` gave GIRK2 activator inactive.
`COCC(C)(O)CNC(=O)c1ccccc1C(F)(F)F` (configuration not stated) gave GluA2 TARP mod inactive and GIRK2 activator inactive.
`O=C(Nc1ccc2nccnc2c1)c1ccc2c(c1)OCCO2` gave GluA2 TARP mod active and GIRK2 activator inactive.
Cc1cc(NC(=O)C(=O)NCC(c2cccs2)N2CCOCC2)c2ccccc2n1 (configuration not stated) was read as GluA2 TARP mod active.
Cc1cc(C)n(CCN2CCCN(C(=O)c3ccccc3C)CC2)n1 was read as GluA2 TARP mod inactive and GIRK2 activator inactive.
For C=CCN1C(=O)SC(CC(=O)Nc2ccc(C(=O)OC)cc2)C1=O (configuration not stated) the results were GluA2 TARP mod inactive and GIRK2 activator inactive.
Screening Cc1nc(NC(=O)c2ccc(S(=O)(=O)N(C)Cc3ccccc3)cc2)sc1C returned GluA2 TARP mod inactive and GIRK2 activator inactive.
O=C(Nc1cccc(C(F)(F)F)c1)C1CCCN(c2ccc(-n3cccn3)nn2)C1 (configuration not stated) was read as GluA2 TARP mod inactive and GIRK2 activator inactive.
Screening CCOC(=O)C1=C(C)NC(=O)NC1c1cccc2ccccc12 (configuration not stated) returned GluA2 TARP mod inactive.

Screening results as filed in PubChem.
